Measured values taken from PubChem BioAssay AID624300 (Southern Research Specialized Biocontainment Screening …, 2012).
Among all 2,400 compounds or so, about 360 (15%) were called active. Only a sample is shown. Results with a measured potency or affinity are listed apart. A number with no mark means an inactive call.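 How the source made its calls: active means viability falls under 70% at one or more tested concentrations, taken as toxicity; inactive means viability stays over 70% at every dose.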

Assay: HeLa cell cytotoxicity, dose response, cytotoxicity control for MgcRacGAP inhibitor project (AID 624300);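 further: 100% = median of untreated control wells on the same plate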
Conditions: CellTiter-Glo luminescence, 24 h; series mostly up to 100 µM; viability: at the top concentration

| SMILES | viability [%] |
| --- | --- |
| Cc1ccc(S(=O)(=O)Oc2ccc(/C=C3/C(=N)N4C(=NC3=O)SN=C4S(C)(=O)=O)cc2)cc1 | 106 |
| COc1cc2nc(=S)n(CCCN3CCOCC3)c(N)c2cc1OC | 98.3 |
| COc1cccc(CNc2ccc3c(c2)ncn3C)c1OC | 96.4 |
| Oc1ccc(NCc2ccccc2OCc2ccccc2F)cc1 | 108 |
| COc1cccc(CNc2ccc(N3CCCCC3)cc2)c1OC | 91.9 |
| CC(Oc1ccc(Cl)cc1Cl)C(=O)Nc1ccc(O)cc1 (configuration not stated) | 113 |
| O=C(c1c(Cl)cccc1Cl)N1CCN(c2cccc3[nH]ccc23)CC1 | 85.3 |
| COc1ccc(N2CCC(CNC(=S)Nc3cccc(C)c3)C2)cc1 (configuration not stated) | 81.7 |
| Cc1nc2ccccc2n2c(O)c(CC(=O)O)cc12 | 101 |
| Clc1cc(Cl)c(OCCCCn2cncn2)c(Cl)c1 | 93.2 |
| COc1cc(/C=N\N=C2/SC(CC(=O)O)C(=O)N2c2ccc(O)cc2)ccc1O (configuration not stated) | 108 |
| CCN(CC)c1ccc(S(=O)(=O)N2CCOCC2)cc1NC(=O)COC(=O)/C=C/c1ccc(O)c(OC)c1 | 91 |
| CCN(CC)S(=O)(=O)c1ccc(C)c(NC(=O)CN2CCN(Cc3ccccc3)CC2)c1 | 95.8 |
| CCn1cnc2cc(NCc3ccc(OC)cc3)ccc21 | 98.5 |
| COc1ccc2c(c1)-c1nc(/N=C/c3ccccc3O)sc1CC2 | 111 |
| Cn1cccc1/C=N/N1CCN(c2ccccc2)CC1 | 104 |
| COc1cc(/C=N/NC(=O)c2nc(C)cc(C)n2)ccc1O | 105 |
| Cc1cc(=O)[nH]c(N/N=C/c2ccc(O)c(O)c2)n1 | 101 |
| Cc1cc(C)n(CCC(=O)N/N=C/c2ccc(O)cc2)n1 | 96.2 |
| COc1cc(/C=N/Nc2cccc3cccnc23)cc(OC)c1O | 95.5 |
| COc1cc(/C=C/C(=O)OCC(=O)N2CCCc3ccccc32)ccc1O | 97.4 |
| COc1cc(/C=C/C(=O)OCC(=O)NC(=O)NC(C)(C)C)ccc1O | 88.8 |
| COc1cc(/C=C/C(=O)OCC(=O)NC2CCS(=O)(=O)C2)ccc1O (configuration not stated) | 109 |
| COc1ccc(N2CCN(C(c3cccs3)C(C)NC(=O)c3ccco3)CC2)cc1 (configuration not stated) | 94.4 |
| O=C1NN(c2ccccc2)C(=O)C1=Cc1ccccc1O | 104 |
| O=C1NN(c2ccc(Br)cc2)C(=O)/C1=C\c1ccc(O)cc1O | 87.2 |

| SMILES | viability [%] |
| --- | --- |
| C(=N\N1CCOCC1)/c1nc(-c2ccccc2)n2ccccc12 | 101 |
| COc1cc(OC)cc(C(=O)N2CCN(Cc3ccccc3Br)CC2)c1 | 86.6 |
| COc1cc(/C=N/NC(=O)CCN2CCCCC2)ccc1O | 101 |
| COc1ccc2c(c1)-c1nc(/N=C/c3cccc(OC)c3O)sc1CC2 | 112 |
| COc1ccc2c(/C=N/Nc3ccc(C(=O)O)cc3)c[nH]c2c1 | 102 |
| COc1cc(/C=N/Nc2ccccn2)cc(OC)c1O | 91.8 |
| COc1ccc2nc(C)cc(SCC(=O)N/N=C/c3ccc(O)c(O)c3)c2c1 | 97.9 |
| CN1CCCCCC1=Nc1ccccc1C#N | 92.2 |
| CCn1c(C)nc2cc(C(=O)N/N=C/c3cccc(O)c3O)ccc21 | 108 |
| O=c1/c(=C/c2ccc(O)cc2)sc2n1CCCN=2 | 102 |
| Cc1c(N=Nc2ccc(O)cc2)c(=O)n(-c2ccccc2)n1C | 103 |
| NC(=S)NNc1ccnc2cc(Cl)ccc12 | 88 |
| Oc1ccc(Nc2ccnc3cc(Cl)ccc23)cc1 | 95.1 |
| Cc1ccc(NCc2ccco2)cc1C | 105 |
| COc1cc(/C=N/NC(=O)CCC(=O)Nc2ccc(F)cc2)ccc1O | 103 |
| CN(C)c1ccc(N/C=C/C(=O)C(C)(C)C)cc1 | 96.1 |
| COc1cc(/C=N/N=C(\N)c2nonc2N)ccc1O | 91.8 |
| CNc1nnc(-c2ccc(N(C)C)cc2)s1 | 106 |
| CCN(CC)c1ccc(N=Cc2c(C)[nH]c3ccccc23)cc1 | 87.1 |
| COCCNCC(=O)Nc1ccc(C)c(S(=O)(=O)N2CCCCC2)c1 | 101 |
| COc1cc(/C=N/NC(=O)c2ccoc2C)ccc1O | 84.7 |
| CCN(CC)c1ccc(/C=N\NC(N)=O)cc1 | 90.5 |
| COc1cc(OC)c(Cl)cc1N | 103 |
| CCc1cc(/C(Cc2ccccn2)=N\O)c(O)cc1O | 89.5 |
| CCc1cc(/C(Cc2csc(C)n2)=N/O)c(O)cc1O | 95.9 |
| COc1ccc(C)cc1NCc1cccc(OC)c1OC | 99.1 |

| SMILES | viability [%] |
| --- | --- |
| Cn1cccc1/C=N/N1CCN(c2ccccn2)CC1 | 99.6 |
| Cc1ccc(C(C)C)c(OCCCCN2CCNCC2)c1 | 89.7 |
| Cc1ccc(C(C)(C)C)cc1S(=O)(=O)N1CCC(C(=O)N2CCN(c3ccc(O)cc3)CC2)CC1 | 82.4 |
| N#C/C(=C/c1ccc(N2CCCCCC2)o1)c1ccc(Cl)cc1 | 81.8 |
| Cc1ccc(/C(C#N)=C\c2ccc(N3CCOCC3)o2)cc1 | 95.3 |
| Nc1sc(-c2ccccc2)c(Cc2ccccc2)c1C(=O)O | 87.5 |
| COc1ccc2c(c1)c(C(=O)N/N=C/c1ccc(O)c(O)c1)c(C)n2C | 94.3 |
| COc1cccc(OCC(O)CN2CCN(C)CC2)c1 (configuration not stated) | 102 |
| CCN1CCN(CC(O)COC(c2ccccc2)c2ccccc2C)CC1 (configuration not stated) | 104 |
| O=[N+]([O-])c1cccc(CN2CCN(Cc3ccco3)CC2)c1 | 101 |
| O=[N+]([O-])c1ccc(Sc2cccc3cccnc23)c([N+](=O)[O-])c1 | 101 |
| CCc1cc(-c2[nH]ncc2-c2nc3ccccc3n2C)c(O)cc1O | 91 |
| CCOc1cc(/C=N/Nc2nc(=O)[nH]nc2C)ccc1O | 91.2 |
| COc1cc(/C=N/Nc2ccc(C(F)(F)F)cn2)ccc1O | 89.1 |
| COc1ccc(CN2CCN(C(=O)CC(C)C)CC2)cc1OC | 102 |
| Cc1nnc2ccc(Oc3ccc(-c4ccccc4)cc3)nn12 | 95.5 |
| Nc1cc2c(cc1N)-c1ccccc1C2 | 94.9 |
| CCOC(=O)Nc1ccc2c(c1)Nc1ccccc1S2 | 96.4 |
| CC(=O)c1ccc2c(c1)Nc1ccccc1S2 | 94.2 |
| O=C(Sc1n[nH]c(=O)[nH]c1=O)c1ccccc1 | 101 |
| CCN(CC)c1ccc(/C=N/N2CCN(Cc3ccccc3)CC2)cc1 | 90.3 |
| O=C(Nc1ccc(N2CCCCCC2)cc1)c1ccc[nH]1 | 89.3 |
| CC(C)(C)N1C(=O)c2ccc(C(=O)Nc3ccc(O)cc3)cc2C1=O | 99.5 |
| Oc1ccc(/C=C/c2ccc3ccccc3n2)cc1 | 87.7 |
| O=C(O)c1ccc2nc(-c3ccco3)c(-c3ccco3)nc2c1 | 95 |
